# Where “and” joins values, the source holds several entries; their conditions need not be identical. Equal values may be shown once. Unmarked numbers belong to inactive results. The list shows a part of the results. Calls of active or inactive are those of the source. Rule as the data show it, unless noted: active = inhibition above about 25%; inactive = the rest.
# Experiments:
# [1] = biological target: Nuclear receptor coactivator 1 (Homo sapiens) (UniProt Q15788); experiment: NCOA1 GAL4-fusion reporter inhibition – cell-based, luminescence, quadruplicate, confirmation (AID 588820;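 active = mean inhibition above 46.68%, the untreated control wells mean plus 3 SD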;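 also: 0% = DMSO wells and 100% = gossypol 36 µM treated wells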); details: HEK293 GAL4-SRC1 luciferase reporter, at 3.6 µM, active compounds read high
# Nuclear receptor coactivator 1 (Homo sapiens), sequence (Q15788 whole entry, looked up, the tested form may be a part): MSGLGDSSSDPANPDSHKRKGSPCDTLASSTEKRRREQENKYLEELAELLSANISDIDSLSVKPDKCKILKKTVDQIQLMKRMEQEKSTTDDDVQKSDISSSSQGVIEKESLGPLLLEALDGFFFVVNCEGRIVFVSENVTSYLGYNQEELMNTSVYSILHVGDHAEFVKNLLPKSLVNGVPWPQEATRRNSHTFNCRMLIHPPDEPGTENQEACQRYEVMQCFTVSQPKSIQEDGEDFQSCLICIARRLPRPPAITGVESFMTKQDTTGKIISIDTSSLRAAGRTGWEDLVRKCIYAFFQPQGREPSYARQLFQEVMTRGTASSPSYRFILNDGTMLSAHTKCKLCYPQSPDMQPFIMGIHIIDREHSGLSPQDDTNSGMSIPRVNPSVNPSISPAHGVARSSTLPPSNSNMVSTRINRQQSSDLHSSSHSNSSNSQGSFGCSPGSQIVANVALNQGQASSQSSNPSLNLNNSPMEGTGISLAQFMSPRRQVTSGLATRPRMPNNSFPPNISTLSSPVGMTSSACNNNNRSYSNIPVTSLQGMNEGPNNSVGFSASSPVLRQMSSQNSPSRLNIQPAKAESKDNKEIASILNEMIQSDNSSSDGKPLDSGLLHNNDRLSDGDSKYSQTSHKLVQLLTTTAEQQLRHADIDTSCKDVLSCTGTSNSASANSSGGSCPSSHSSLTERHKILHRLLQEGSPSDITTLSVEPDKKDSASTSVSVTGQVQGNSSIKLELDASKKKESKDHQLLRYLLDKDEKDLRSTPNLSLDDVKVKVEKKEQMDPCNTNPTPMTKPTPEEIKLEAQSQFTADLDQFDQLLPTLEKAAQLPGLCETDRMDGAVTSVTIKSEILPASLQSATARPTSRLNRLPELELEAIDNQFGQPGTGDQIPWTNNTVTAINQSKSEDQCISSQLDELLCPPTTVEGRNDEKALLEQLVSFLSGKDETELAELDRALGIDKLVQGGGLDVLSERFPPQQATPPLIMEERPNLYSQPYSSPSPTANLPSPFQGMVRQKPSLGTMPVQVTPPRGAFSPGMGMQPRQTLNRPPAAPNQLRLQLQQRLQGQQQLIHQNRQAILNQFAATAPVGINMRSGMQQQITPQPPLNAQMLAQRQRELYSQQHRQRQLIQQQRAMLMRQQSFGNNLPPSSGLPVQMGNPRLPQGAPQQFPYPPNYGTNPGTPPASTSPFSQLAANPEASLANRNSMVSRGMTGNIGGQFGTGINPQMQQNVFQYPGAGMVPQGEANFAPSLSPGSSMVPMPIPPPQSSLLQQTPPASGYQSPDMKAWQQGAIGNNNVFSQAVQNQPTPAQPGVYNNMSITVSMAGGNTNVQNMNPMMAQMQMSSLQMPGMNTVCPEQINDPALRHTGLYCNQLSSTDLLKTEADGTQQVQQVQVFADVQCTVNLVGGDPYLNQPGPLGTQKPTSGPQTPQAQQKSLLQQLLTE
# [2] = repression of VP16-driven luciferase reporter – cell-based, luminescence, high throughput, counter-screen for SRC1 inhibitor project (AID 588824); details: cell-based VP16 transactivation luciferase luminescence; at 3.6 µM; active compounds read high
# [3] = system: transactivating tegument protein VP16 (Human herpesvirus 1); experiment: compounds suppressing VP16-driven luciferase signal – cell-based, luminescence, single concentration, counter-screen for SRC2 inhibitor project (AID 652007; in the data active = inhibition above about 36%); details: cell-based VP16 transactivation luciferase reporter, at 8.9 µM, active compounds read high
# [4] = biological target: Nuclear receptor coactivator 2 (Homo sapiens) (UniProt Q15596); experiment: inhibition of GAL4-SRC2 driven luciferase expression – cell-based, luminescence, HEK293, triplicate, confirmation (AID 652008;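 active = mean inhibition above 46.5%, the solvent-only control mean plus 3 SD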;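 also: 0% = DMSO-treated cells and 100% = Gossypol at 36 µM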); details: HEK293 GAL4-SRC2 luciferase reporter, at 8.9 µM, active compounds read high
# Nuclear receptor coactivator 2 (Homo sapiens), sequence (Q15596 whole entry, looked up, the tested form may be a part): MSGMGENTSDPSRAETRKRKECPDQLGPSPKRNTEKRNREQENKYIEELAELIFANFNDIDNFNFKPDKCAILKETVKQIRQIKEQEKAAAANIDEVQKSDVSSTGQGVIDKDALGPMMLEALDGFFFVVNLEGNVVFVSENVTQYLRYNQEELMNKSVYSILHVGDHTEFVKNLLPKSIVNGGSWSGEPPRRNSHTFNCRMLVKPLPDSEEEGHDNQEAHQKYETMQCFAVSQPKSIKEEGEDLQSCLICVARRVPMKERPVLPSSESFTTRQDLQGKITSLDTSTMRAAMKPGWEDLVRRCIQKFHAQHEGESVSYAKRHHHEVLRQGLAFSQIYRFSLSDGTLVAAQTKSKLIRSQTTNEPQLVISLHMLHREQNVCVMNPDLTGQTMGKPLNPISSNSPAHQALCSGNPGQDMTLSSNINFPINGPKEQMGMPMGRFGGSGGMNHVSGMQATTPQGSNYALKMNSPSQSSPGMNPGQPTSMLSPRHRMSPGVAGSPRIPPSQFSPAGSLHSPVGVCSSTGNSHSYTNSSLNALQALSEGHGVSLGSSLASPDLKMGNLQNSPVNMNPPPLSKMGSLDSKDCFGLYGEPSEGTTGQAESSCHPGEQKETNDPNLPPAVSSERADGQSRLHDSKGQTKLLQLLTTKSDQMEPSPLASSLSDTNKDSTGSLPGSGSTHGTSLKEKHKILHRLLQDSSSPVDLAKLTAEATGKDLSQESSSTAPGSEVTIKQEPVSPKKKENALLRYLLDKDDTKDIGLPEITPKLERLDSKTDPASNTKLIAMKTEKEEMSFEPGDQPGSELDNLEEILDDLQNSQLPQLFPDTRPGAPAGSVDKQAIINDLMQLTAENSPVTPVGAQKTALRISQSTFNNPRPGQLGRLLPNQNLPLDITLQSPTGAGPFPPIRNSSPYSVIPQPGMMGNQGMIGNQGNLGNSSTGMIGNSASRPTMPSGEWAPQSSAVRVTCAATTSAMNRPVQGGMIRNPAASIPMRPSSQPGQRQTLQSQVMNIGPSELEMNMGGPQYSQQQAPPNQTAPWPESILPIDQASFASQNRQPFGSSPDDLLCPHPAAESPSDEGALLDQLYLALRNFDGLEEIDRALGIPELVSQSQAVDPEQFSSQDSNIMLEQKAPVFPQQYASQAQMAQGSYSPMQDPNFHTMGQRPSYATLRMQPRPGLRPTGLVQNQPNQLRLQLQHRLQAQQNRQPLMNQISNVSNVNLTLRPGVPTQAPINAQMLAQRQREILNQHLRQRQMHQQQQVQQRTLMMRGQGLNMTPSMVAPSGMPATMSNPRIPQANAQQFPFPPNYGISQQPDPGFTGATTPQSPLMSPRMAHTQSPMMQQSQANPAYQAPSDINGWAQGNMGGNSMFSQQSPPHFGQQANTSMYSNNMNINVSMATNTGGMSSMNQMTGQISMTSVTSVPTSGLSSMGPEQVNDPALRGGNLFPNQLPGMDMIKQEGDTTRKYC
# [5] = StAR promoter reporter inhibitors, counter-screen for LRH-1 inverse agonist project, cell-based, luminescence, high throughput (AID 651611; in the data active = inhibition above about 28%); details: StAR promoter luciferase reporter counterscreen, at 3.6 µM, active compounds read high
# [6] = biological target: Nuclear receptor subfamily 5 group A member 2 (Homo sapiens) (UniProt O00482); experiment: NR5A2 activity suppression in reporter cells – cell-based, luminescence, confirmation (AID 651613; in the data active = inhibition above about 42%;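 also: HEK293T cells co-transfected with LRH-1 and StAR promoter luciferase reporter; 0% = vehicle wells and 100% = parental cells lacking receptor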); details: cell-based LRH-1 luciferase reporter, inverse agonism; at 3.6 µM; active compounds read high
# Nuclear receptor subfamily 5 group A member 2 (Homo sapiens), sequence (O00482 whole entry, looked up): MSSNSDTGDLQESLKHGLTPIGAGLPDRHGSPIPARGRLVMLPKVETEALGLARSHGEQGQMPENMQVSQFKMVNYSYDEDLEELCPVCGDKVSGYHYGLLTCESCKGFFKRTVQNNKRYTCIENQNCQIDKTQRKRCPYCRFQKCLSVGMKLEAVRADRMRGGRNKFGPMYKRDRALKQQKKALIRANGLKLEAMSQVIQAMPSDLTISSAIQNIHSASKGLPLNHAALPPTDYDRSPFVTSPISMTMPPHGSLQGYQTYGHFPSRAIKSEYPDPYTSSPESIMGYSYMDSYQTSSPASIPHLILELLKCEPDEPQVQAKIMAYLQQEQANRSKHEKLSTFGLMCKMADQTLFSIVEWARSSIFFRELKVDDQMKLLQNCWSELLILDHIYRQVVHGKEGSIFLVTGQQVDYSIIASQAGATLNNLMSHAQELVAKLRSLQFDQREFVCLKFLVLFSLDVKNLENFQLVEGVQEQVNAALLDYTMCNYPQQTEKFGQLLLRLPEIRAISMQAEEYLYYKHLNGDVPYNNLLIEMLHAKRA
# [7] = biological target: Steroidogenic factor 1 (Homo sapiens) (UniProt Q13285); experiment: inverse agonism at SF1 nuclear receptor – cell-based, luminescence, high throughput, counter-screen for LRH-1 inverse agonist project (AID 651614; in the data active = inhibition above about 44%;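 also: cells cotransfected with StAR promoter reporter and SF1 expression vector; 0% = vehicle on cells with receptor and 100% = vehicle on cells lacking receptor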); details: cell-based SF1 luciferase reporter, at 3.6 µM, active compounds read high
# Steroidogenic factor 1 (Homo sapiens), sequence (Q13285 whole entry, looked up, the tested form may be a part): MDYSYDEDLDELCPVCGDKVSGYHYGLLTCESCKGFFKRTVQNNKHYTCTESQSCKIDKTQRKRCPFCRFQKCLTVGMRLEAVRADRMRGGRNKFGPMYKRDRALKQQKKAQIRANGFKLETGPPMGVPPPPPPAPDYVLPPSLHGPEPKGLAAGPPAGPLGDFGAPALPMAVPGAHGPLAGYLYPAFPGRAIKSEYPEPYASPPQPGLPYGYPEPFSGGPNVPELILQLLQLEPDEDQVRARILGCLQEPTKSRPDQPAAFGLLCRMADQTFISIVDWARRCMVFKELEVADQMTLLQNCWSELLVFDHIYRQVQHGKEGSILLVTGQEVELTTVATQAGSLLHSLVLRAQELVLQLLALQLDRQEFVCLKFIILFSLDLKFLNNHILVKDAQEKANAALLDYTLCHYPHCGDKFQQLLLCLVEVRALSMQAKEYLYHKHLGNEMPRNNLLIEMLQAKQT
# [8] = compounds suppressing VP16-driven luciferase signal – cell-based, luminescence, high throughput, counter-screen for LRH-1 inverse agonist project (AID 651615; in the data active = inhibition above about 33%); details: Gal4-VP16 luciferase reporter cells, at 3.6 µM, active compounds read high
# [9] = biological target: Oxysterols receptor LXR-beta (Homo sapiens) (UniProt P55055); experiment: nonspecific reporter activation via LXR – cell-based, luminescence, HEK293, H. contortus campaign, counter-screen for hcDAF-12 agonist project, confirmation (AID 743027;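 active = mean percent activation of the reporter above a cutoff set as the average over tested compounds plus their standard deviation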); details: HEK293 Gal4-LXR tk-luc reporter, 24 h, at 6.8 µM, active compounds read high, normalized: DMSO 0%, positive control 100%
# Oxysterols receptor LXR-beta (Homo sapiens), sequence (P55055 whole entry, looked up, the tested form may be a part): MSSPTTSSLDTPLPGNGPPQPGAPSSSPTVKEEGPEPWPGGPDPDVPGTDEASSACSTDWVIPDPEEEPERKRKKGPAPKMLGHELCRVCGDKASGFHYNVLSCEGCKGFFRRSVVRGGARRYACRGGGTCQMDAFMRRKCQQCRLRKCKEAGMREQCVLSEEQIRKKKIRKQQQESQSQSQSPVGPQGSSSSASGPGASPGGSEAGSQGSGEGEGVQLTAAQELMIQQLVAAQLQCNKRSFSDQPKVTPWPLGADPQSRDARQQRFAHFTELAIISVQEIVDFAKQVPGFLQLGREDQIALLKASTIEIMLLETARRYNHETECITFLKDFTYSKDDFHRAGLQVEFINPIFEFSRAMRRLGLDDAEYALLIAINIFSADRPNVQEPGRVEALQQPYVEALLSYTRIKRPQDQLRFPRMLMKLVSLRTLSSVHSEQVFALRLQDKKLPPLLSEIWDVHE
# [10] = system: Nuclear hormone receptor DAF-12 (Haemonchus contortus); experiment: hcDAF-12 luciferase reporter activation, retest – cell-based, luminescence, HEK293, lit1-tk-luc, triplicate, confirmation (AID 743032;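 active = mean activation across triplicate tests above the threshold derived from the earlier primary screen, cut at about 5.5% in these data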;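 also: 0% = DMSO only wells and 100% = 3 µM Δ7-dafachronic acid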); details: HEK293 hcDAF-12 lit1-tk-luc reporter, at 6.8 µM, active compounds read high, % of Δ7-dafachronic acid response
# [11] = biological target: Receptor-interacting serine/threonine-protein kinase 2 (Homo sapiens) (UniProt O43353); experiment: inhibitors of RIPK2 association with NOD2 – fluorescence, CHO cells, BLA complementation, triplicate, confirmation (AID 624370;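 active = mean inhibition across replicates above a set limit taken from the earlier primary screen, cut at about 21% in these data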;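 also: 0% = DMSO-only wells and the high end = clavulanate BLA-blocked wells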); details: CCF4 FRET, at 4.98 µM, active compounds read high
# Receptor-interacting serine/threonine-protein kinase 2 (Homo sapiens), sequence (O43353 whole entry, looked up): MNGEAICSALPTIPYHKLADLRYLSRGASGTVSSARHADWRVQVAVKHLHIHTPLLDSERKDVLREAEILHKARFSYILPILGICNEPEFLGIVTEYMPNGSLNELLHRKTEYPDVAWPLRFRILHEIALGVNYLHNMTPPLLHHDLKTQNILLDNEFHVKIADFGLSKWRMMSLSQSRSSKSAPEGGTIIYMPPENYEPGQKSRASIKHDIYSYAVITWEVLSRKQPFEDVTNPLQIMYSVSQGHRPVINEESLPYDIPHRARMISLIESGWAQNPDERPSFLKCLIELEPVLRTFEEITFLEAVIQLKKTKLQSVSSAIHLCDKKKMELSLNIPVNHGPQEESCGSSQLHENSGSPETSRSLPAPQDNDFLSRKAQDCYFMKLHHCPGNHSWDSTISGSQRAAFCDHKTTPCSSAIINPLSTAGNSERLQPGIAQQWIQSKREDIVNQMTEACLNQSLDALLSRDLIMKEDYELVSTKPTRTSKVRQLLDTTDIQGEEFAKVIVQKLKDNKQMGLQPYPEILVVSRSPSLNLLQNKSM
# [12] = BLA reporter readout interference – cell-based, CHO-K1 CMV-bla, CCF4 FRET, fluorescence, artefact control for NOD2-RIPK2 interaction inhibitor project, confirmation (AID 624371;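 active = mean inhibition above the low-control mean inhibition plus three low-control SD, cut at about 11% in these data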;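 also: 0% = DMSO only wells and 100% = clavulanate high control wells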); details: CCF4 FRET ratio, counterscreen, at 4.98 µM, active compounds read high
# [13] = VP16-driven transactivation reporter suppression – cell-based, luminescence, HEK293, counter-screen for COUP-TFII antagonist project (AID 687007; in the data active = inhibition above about 13%); details: HEK293 Gal4-VP16 luciferase reporter, at 8.5 µM, active compounds read high
# [14] = biological target: COUP transcription factor 2 (Homo sapiens) (UniProt P24468); experiment: retest of COUP-TFII reporter suppressors – cell-based, luciferase reporter, HEK293, triplicate, confirmation (AID 687008;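 active = mean inhibition over three repeats above a set limit taken from the earlier primary screen, cut at about 38% in these data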;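 also: 100% = cells given the luciferase reporter alone without the COUP-TF2 vector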); details: HEK293 NGFI-A luciferase reporter, luminescence; at 8.5 µM; active compounds read high
smiles,measurement,setting,value
CC(C)(C)c1cc(/C=N/O)cc(C(C)(C)C)c1O,inhibition,[1],33.6%
same,inhibition,[2],26.5% (active)
same,inhibition,[3],-7.33%
same,inhibition,[4],9.3%
c1ccc2c(-c3cccc4nccn34)cncc2c1,inhibition,[1],33.6%
same,inhibition,[2],30.7% (active)
same,inhibition,[3],5.09%
same,inhibition,[4],11%
Cc1cc(NC(=O)Cc2ccccc2)c2ccccc2n1,inhibition,[1],11.1%
same,inhibition,[2],36.5% (active)
same,inhibition,[3],9.96%
same,inhibition,[4],24.6%
COc1ccc(S(=O)(=O)N2CCOCC2)cc1NC(=O)CCNC(=O)c1ccc(Br)cc1,inhibition,[1],64.3% (active)
same,inhibition,[2],61.1% (active)
same,inhibition,[5],90.4% (active)
same,inhibition,[6],100% (active)
same,inhibition,[7],95% (active)
same,inhibition,[8],67.4% (active)
same,inhibition,[3],2.56%
same,inhibition,[4],44.6%
O=C1c2c(O)ccc(O)c2C(=O)c2c(NCCNCCO)ccc(NCCNCCO)c21,inhibition,[1],-142% and -11.9%
same,inhibition,[2],20.7% and 0.91%
same,inhibition,[6],77.4% (active)
same,inhibition,[7],56.3% (active)
Cc1cc(Nc2cccc(Cl)c2)nc(NCc2ccccc2)n1,inhibition,[1],-6.91%
same,inhibition,[2],12.4%
same,inhibition,[3],-3.2%
same,inhibition,[4],13.1%
Cc1ccccc1Cn1c(C)nc2ccccc21,inhibition,[1],-27.4%
same,inhibition,[2],29.1% (active)
same,inhibition,[3],20%
same,inhibition,[4],27%
Cc1sc2ncnc(NC3CCN(Cc4ccccc4)CC3)c2c1C,inhibition,[1],-6.93%
same,inhibition,[2],23.8%
same,inhibition,[3],14.3%
same,inhibition,[4],29%
Cc1ccc(-c2cc(C(=O)NCCCN3CCOCC3)no2)cc1,inhibition,[1],8.12%
same,inhibition,[2],-4.18%
same,inhibition,[3],-12.9%
same,inhibition,[4],53.2% (active)
COc1ccc(-c2noc(CCCCC(=O)N3CCN(c4cc(C)ccc4C)CC3)n2)cc1,inhibition,[1],-26%
same,inhibition,[2],32.4% (active)
same,inhibition,[3],29.6%
same,inhibition,[4],48.2% (active)
c1cn(-c2ncnc3sc4c(c23)CCCC4)cn1,inhibition,[1],11.4%
same,inhibition,[2],7.19%
same,inhibition,[3],-1.75%
same,inhibition,[4],-4.88%
O=C(Nc1cccc2c1CCCC2)c1cc([N+](=O)[O-])ccc1Cl,inhibition,[1],19%
same,inhibition,[2],25%
same,inhibition,[3],48.5% (active)
same,inhibition,[4],62.2% (active)
Cc1ccc(-c2nnc(SCC(=O)Nc3ccccc3F)o2)cc1,inhibition,[1],-8.02%
same,inhibition,[2],26.2% (active)
same,inhibition,[3],19.4%
same,inhibition,[4],60% (active)
Cc1nc2sc(C(N)=O)c(N)c2c(C)c1CC(=O)c1ccccc1,inhibition,[1],35.5%
same,inhibition,[2],5.05%
same,inhibition,[3],-52.2%
same,inhibition,[4],19.1%
COc1ccc(CNc2ncc(-c3ccc(F)cc3)n2C)c2ccccc12,inhibition,[1],41.3%
same,inhibition,[2],-14.1%
same,inhibition,[3],24.8%
same,inhibition,[4],94.5% (active)
COCCNC(=O)c1c[nH]c2ccc(S(=O)(=O)N3CCc4ccccc43)cc2c1=O,inhibition,[1],43.8%
same,inhibition,[2],29.5% (active)
same,inhibition,[3],20.1%
same,inhibition,[4],33.5%
CN(C)CCNC(=O)c1ccc(Cl)c2cc3ccccc3nc12,inhibition,[1],14.8%
same,inhibition,[2],29.6% (active)
same,inhibition,[5],70.1% (active)
same,inhibition,[6],73.1% (active)
same,inhibition,[7],67.4% (active)
same,inhibition,[8],61% (active)
same,activation,[9],0.85%
same,activation,[10],8.92% (active)
CC(C)CCNC(=O)c1sc2ccc(S(=O)(=O)N3CCCCC3)cc2c1N,inhibition,[1],13.5%
same,inhibition,[2],13.8%
same,inhibition,[3],7.45%
same,inhibition,[4],27.6%
Cc1ccc(C(=O)C(C(=O)/C=C/c2ccccc2)=C2SCCCS2)cc1,inhibition,[1],44.4%
same,inhibition,[2],34.3% (active)
same,inhibition,[5],30.6% (active)
same,inhibition,[6],54.2% (active)
same,inhibition,[7],47.2% (active)
same,inhibition,[8],44.5% (active)
same,inhibition,[3],42.6% (active)
same,inhibition,[4],56% (active)
O=C1CCC2S/C(=C/Nc3ccc(C(F)(F)F)cc3)C(=O)N12 (stereo not given),inhibition,[1],15.1%
same,inhibition,[2],6.56%
same,inhibition,[3],3.33%
same,inhibition,[4],66.4% (active)
COc1cccc(N2CCN(c3c(C#N)c(C(F)(F)F)nn3C)CC2)c1,inhibition,[1],48.8% (active)
same,inhibition,[2],32.2% (active)
same,inhibition,[3],-6.45%
same,inhibition,[4],41.6%
COc1ccc(C2=CC(c3cccc(OC)c3)n3nnnc3N2)cc1 (stereo not given),inhibition,[11],3.71%
same,inhibition,[12],10.4% (active)
O=C(CCN1CCc2ccccc2C(O)(c2ccccc2)C1)c1ccc2c(c1)OCCO2 (stereo not given),inhibition,[11],3.17%
same,inhibition,[12],-1.26%
OC[C@@H]1CN(Cc2ccncc2)C[C@H](n2cnc3c(N4CCN(c5ccccc5)CC4)ncnc32)O1,inhibition,[1],2.2%
same,inhibition,[2],37.8% (active)
same,inhibition,[13],8.35%
same,inhibition,[14],44.6% (active)
O=C(NN=Cc1ccc(N2CCOCC2)cc1)c1cc2ccccc2cc1O,inhibition,[11],0.56%
same,inhibition,[12],2.74%
CCOC(=O)c1c(C)cc2c(CO)n[nH]c(=O)c2c1C,inhibition,[1],11.6%
same,inhibition,[2],23.1%
same,inhibition,[3],-8.56%
same,inhibition,[4],34.9%

# Source: PubChem BioAssay
